Results published in ChEMBL document CHEMBL2218924, “A broad activity screen in support of a chemogenomic map for kinase signalling research and drug discovery” (Biochem J, 2013).

Columns and labels:
[1] = biological target: T1, Protein kinase C zeta type (Homo sapiens) (UniProt Q05513); settings: at 1 µM
T1 sequence (whole entry): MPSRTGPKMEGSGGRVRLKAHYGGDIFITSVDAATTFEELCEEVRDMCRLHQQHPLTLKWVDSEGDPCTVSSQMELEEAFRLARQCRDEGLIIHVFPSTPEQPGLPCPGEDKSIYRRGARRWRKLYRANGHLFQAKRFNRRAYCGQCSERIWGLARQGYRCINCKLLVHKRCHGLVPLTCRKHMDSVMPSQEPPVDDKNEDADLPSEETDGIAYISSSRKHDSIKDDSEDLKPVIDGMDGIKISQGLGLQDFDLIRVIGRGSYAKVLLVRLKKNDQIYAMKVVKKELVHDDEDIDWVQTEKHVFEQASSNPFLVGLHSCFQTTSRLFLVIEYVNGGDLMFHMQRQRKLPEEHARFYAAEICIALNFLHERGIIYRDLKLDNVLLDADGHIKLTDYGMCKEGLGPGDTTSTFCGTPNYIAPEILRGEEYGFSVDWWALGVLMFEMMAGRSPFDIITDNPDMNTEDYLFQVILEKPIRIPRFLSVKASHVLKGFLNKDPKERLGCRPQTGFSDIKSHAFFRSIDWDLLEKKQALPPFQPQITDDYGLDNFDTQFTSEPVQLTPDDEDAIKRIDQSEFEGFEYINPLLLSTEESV

[2] = biological target: T2, Mitogen-activated protein kinase kinase kinase 5 (Homo sapiens) (UniProt Q99683); settings: at 10 µM
T2 sequence (whole entry): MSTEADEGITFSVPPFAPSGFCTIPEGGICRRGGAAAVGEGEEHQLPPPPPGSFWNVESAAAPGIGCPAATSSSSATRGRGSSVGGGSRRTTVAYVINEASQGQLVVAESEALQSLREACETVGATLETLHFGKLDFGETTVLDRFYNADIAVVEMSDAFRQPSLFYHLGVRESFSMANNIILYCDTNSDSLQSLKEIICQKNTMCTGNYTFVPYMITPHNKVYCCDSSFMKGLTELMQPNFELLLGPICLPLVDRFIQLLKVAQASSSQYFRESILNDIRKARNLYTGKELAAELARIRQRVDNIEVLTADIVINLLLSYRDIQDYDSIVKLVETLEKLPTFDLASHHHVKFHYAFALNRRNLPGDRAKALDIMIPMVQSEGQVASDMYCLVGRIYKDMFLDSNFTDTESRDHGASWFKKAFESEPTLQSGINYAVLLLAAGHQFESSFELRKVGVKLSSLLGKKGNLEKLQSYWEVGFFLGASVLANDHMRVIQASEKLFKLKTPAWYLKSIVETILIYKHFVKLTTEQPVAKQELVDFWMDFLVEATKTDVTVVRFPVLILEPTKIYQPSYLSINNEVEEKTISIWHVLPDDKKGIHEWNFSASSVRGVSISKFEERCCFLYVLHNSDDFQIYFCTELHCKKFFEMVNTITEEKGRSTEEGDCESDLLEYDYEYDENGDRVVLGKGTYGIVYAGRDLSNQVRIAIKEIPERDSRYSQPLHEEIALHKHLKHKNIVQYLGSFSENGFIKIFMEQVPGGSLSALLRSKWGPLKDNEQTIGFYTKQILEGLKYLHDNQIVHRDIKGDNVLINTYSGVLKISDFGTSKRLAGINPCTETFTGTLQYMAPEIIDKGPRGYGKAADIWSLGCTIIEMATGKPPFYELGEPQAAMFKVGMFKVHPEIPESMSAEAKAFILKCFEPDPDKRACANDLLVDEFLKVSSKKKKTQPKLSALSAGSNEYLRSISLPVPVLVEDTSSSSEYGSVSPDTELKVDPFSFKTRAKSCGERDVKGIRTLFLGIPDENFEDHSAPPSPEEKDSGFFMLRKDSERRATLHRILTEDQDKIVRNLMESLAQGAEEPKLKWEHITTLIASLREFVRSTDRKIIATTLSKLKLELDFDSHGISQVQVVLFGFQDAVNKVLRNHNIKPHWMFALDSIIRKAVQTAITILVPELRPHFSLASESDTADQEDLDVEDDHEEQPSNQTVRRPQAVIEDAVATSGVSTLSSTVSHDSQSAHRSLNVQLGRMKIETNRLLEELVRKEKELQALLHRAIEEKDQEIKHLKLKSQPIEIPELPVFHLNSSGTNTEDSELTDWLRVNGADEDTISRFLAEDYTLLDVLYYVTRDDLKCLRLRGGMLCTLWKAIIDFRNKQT

[3] = biological target: Tyrosine-protein kinase ABL1 (Homo sapiens) (UniProt P00519); settings: at 1 µM
[4] = biological target: Tyrosine-protein kinase ABL1 (Homo sapiens) (UniProt P00519); settings: at 10 µM
[5] = biological target: Tyrosine-protein kinase ABL2 (Homo sapiens) (UniProt P42684); settings: at 1 µM
[6] = biological target: Tyrosine-protein kinase ABL2 (Homo sapiens) (UniProt P42684); settings: at 10 µM
[7] = biological target: T3, Aurora kinase A (Homo sapiens) (UniProt O14965); settings: at 1 µM
T3 sequence (whole entry): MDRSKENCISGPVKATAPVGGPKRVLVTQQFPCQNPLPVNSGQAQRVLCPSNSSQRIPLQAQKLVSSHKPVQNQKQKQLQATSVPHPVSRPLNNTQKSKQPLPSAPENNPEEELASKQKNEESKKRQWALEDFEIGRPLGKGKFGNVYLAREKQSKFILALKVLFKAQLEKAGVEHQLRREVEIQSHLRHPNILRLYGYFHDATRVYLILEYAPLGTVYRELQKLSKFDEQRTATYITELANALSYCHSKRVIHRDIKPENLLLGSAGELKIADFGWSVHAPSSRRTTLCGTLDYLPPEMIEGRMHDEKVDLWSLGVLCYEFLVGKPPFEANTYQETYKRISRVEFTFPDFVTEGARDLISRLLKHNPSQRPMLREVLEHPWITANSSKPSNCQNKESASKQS

[8] = biological target: T3, Aurora kinase A (Homo sapiens); settings: at 10 µM
[9] = biological target: Aurora kinase B (Homo sapiens) (UniProt Q96GD4); settings: at 1 µM
[10] = biological target: Aurora kinase B (Homo sapiens) (UniProt Q96GD4); settings: at 10 µM
[11] = biological target: T4, Aurora kinase C (Homo sapiens) (UniProt Q9UQB9); settings: at 1 µM
T4 sequence (whole entry): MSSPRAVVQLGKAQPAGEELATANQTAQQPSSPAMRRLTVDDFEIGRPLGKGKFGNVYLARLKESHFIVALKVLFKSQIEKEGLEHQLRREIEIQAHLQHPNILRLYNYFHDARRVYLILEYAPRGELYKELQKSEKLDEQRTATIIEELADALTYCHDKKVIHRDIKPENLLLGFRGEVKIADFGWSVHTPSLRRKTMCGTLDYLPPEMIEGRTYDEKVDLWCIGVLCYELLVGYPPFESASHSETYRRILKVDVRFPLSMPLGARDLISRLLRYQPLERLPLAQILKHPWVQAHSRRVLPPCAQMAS

[12] = biological target: T4, Aurora kinase C (Homo sapiens); settings: at 10 µM
[13] = biological target: Tyrosine-protein kinase receptor UFO (Homo sapiens) (UniProt P30530); settings: at 1 µM
[14] = biological target: Tyrosine-protein kinase receptor UFO (Homo sapiens) (UniProt P30530); settings: at 10 µM
[15] = biological target: Protein-tyrosine kinase 6 (Homo sapiens) (UniProt Q13882); settings: at 1 µM
[16] = biological target: Protein-tyrosine kinase 6 (Homo sapiens) (UniProt Q13882); settings: at 10 µM
[17] = biological target: Tyrosine-protein kinase BTK (Homo sapiens) (UniProt Q06187); settings: at 1 µM
[18] = biological target: Tyrosine-protein kinase BTK (Homo sapiens) (UniProt Q06187); settings: at 10 µM
[19] = biological target: Tyrosine-protein kinase Blk (Homo sapiens) (UniProt P51451); settings: at 1 µM
[20] = biological target: Tyrosine-protein kinase Blk (Homo sapiens) (UniProt P51451); settings: at 10 µM

Chain of Aurora kinase B (Homo sapiens) (Q96GD4 whole entry): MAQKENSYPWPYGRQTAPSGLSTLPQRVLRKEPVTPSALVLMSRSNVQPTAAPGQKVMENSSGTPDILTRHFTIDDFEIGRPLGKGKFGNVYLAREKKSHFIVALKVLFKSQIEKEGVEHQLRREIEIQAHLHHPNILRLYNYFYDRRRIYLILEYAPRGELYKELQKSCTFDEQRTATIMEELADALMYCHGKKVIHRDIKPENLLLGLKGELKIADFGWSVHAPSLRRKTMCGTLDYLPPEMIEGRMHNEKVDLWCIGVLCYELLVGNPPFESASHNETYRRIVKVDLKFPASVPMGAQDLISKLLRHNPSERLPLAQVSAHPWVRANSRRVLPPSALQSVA
Chain of Tyrosine-protein kinase BTK (Homo sapiens) (Q06187 whole entry): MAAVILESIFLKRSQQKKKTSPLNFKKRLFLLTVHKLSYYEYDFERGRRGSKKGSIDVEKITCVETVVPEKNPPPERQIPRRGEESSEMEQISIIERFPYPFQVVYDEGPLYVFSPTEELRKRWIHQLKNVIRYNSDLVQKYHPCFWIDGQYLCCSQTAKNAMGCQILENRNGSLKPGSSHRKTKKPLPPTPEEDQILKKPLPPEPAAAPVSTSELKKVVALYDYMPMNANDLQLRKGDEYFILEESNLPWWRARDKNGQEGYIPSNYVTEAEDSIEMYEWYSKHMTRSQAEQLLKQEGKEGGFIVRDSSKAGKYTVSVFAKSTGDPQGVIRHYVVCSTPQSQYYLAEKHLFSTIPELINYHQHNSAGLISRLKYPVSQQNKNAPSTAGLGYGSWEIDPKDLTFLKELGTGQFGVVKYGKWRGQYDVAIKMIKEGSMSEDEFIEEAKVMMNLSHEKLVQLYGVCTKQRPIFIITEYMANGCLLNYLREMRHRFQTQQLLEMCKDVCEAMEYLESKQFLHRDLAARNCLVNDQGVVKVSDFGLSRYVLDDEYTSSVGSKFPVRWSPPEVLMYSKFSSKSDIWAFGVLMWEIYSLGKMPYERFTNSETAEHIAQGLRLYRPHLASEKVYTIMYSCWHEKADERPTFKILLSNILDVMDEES
Chain of Tyrosine-protein kinase ABL1 (Homo sapiens) (P00519 whole entry): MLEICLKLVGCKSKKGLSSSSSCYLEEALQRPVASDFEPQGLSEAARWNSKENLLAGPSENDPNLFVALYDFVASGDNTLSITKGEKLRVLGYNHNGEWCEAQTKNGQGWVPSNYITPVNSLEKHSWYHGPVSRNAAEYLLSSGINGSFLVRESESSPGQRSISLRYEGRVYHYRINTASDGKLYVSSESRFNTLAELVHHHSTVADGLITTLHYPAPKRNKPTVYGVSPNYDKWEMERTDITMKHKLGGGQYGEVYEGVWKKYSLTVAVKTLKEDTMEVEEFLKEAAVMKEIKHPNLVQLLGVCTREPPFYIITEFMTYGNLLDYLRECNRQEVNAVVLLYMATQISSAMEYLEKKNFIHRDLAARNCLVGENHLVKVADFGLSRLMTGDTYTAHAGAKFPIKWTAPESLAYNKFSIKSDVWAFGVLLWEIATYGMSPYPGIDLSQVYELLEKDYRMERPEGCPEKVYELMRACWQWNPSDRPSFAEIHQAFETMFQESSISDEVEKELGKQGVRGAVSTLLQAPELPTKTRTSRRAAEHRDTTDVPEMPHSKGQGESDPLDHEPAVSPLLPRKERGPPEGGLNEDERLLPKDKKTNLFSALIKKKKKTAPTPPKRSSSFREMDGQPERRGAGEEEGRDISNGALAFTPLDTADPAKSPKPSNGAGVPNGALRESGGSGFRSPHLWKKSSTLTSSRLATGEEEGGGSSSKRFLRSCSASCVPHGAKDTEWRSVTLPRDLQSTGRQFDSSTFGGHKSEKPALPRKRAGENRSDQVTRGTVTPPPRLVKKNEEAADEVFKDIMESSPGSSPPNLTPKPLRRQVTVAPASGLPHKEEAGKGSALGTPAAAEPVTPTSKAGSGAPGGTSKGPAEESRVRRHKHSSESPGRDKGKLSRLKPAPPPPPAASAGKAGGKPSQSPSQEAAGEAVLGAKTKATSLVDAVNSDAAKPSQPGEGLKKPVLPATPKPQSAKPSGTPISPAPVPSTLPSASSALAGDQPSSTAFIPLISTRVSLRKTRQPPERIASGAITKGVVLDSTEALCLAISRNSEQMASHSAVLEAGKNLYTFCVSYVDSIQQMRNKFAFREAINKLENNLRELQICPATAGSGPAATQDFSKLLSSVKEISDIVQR
Chain of Tyrosine-protein kinase receptor UFO (Homo sapiens) (P30530 whole entry): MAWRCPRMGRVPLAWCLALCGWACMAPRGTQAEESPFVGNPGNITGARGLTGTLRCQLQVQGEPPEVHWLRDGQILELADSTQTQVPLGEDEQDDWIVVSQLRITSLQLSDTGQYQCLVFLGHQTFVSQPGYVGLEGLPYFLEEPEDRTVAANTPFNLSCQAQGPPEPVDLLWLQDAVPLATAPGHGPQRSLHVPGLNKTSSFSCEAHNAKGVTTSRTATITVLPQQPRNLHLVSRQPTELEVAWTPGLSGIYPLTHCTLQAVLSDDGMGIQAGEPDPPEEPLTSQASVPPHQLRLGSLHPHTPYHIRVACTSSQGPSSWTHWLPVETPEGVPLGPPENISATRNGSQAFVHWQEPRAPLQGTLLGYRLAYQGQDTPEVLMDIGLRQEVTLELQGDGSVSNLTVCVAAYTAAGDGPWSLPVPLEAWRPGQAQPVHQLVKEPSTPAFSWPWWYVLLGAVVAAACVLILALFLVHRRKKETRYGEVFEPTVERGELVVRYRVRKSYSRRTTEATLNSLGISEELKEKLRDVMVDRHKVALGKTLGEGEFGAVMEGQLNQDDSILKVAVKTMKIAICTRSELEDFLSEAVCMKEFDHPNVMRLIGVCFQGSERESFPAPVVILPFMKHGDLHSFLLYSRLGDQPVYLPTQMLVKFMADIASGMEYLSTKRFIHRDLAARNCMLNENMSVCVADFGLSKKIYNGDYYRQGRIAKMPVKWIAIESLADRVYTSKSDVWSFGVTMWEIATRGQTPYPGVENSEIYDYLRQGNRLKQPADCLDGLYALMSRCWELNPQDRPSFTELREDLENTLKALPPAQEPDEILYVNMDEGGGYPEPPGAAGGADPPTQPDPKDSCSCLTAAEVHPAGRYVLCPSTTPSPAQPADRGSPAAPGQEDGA
Chain of Tyrosine-protein kinase Blk (Homo sapiens) (P51451 2-505 limits assumed): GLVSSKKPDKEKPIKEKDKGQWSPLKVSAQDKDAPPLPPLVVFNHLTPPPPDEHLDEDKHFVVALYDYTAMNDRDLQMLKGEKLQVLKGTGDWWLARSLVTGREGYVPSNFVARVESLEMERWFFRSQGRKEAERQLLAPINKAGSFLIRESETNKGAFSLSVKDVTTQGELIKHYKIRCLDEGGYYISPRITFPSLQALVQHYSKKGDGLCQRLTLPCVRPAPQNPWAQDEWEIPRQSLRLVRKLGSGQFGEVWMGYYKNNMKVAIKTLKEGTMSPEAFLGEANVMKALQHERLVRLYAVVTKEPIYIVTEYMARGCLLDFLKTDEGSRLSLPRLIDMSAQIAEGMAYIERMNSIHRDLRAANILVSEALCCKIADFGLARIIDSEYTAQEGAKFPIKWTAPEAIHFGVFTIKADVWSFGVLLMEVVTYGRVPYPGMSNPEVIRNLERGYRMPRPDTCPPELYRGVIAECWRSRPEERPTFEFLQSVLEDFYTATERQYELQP
Chain of Tyrosine-protein kinase ABL2 (Homo sapiens) (P42684 whole entry): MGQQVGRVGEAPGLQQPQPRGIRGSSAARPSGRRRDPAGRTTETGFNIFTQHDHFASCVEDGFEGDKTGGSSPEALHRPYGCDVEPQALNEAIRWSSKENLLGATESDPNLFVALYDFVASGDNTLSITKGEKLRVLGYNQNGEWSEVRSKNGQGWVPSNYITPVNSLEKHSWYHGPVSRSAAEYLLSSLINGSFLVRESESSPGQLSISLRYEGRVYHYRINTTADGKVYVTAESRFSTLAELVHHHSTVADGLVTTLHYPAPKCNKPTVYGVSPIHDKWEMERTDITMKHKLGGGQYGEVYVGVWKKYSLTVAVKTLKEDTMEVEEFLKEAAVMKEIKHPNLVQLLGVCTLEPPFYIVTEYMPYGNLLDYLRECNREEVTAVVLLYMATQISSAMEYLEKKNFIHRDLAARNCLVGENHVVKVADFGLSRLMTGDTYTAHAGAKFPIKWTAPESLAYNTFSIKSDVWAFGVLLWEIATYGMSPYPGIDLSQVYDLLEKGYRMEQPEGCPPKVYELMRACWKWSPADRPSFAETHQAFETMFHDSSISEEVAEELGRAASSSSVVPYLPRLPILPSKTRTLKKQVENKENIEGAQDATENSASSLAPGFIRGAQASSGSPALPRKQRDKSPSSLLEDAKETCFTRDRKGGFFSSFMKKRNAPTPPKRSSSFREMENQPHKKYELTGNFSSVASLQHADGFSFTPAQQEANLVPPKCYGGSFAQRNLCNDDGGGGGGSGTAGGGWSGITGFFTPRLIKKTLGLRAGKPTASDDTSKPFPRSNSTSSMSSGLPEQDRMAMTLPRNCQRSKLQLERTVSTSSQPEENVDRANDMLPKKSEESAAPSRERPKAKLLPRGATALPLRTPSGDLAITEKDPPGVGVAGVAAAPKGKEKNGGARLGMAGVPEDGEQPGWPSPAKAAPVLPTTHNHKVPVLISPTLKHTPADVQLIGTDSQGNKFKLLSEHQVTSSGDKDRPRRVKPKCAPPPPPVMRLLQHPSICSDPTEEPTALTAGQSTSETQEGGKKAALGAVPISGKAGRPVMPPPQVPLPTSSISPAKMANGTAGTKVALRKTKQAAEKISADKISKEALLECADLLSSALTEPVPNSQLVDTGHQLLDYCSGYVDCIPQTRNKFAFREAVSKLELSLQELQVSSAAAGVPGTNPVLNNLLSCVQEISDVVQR

| Structure (SMILES) | residual activity [1] | residual activity [2] | residual activity [3] | residual activity [4] | residual activity [5] | residual activity [6] | residual activity [7] | residual activity [8] | residual activity [9] | residual activity [10] | residual activity [11] | residual activity [12] | residual activity [13] | residual activity [14] | residual activity [15] | residual activity [16] | residual activity [17] | residual activity [18] | residual activity [19] | residual activity [20] |
| --- | --- | --- | --- | --- | --- | --- | --- | --- | --- | --- | --- | --- | --- | --- | --- | --- | --- | --- | --- | --- |
| Ic1cccc(CSc2nnc(-c3ccncc3)o2)c1 | 101% (inactive) | 86% | 87% | 70% | 112% | 71% | 83% | 80% | 77% | 42% | 79% | 74% | 74% | 60% | 105% | 96% | 79% | 95% | 87% | 61% |
| Cn1cnc2cc3c(Nc4cccc(Br)c4)ncnc3cc21 | 99% (inactive) | 107% | 29% | 10% | 42% | 14% | 78% | 45% | 45% | 6% | 80% | 52% | 77% | 57% | 78% | 55% | 67% | 44% | 50% | 18% |
| CN(C)CCCn1cc(C2=C(c3c[nH]c4ccccc34)C(=O)NC2=O)c2ccccc21 | 72% (inactive) | 108% | 108% | 108% | 90% | 76% | 100% | 80% | 31% | 7% | 109% | 72% | 70% | 39% | 110% | 89% | 89% | 72% | 65% | 13% |
| Nc1n[nH]c2nnc(-c3c(-c4ccccc4)nn4ccccc34)cc12 | 116% (inactive) | 100% | 64% | 19% | 66% | 18% | 105% | 92% | 91% | 41% | 83% | 66% | 98% | 84% | 95% | 78% | 86% | 47% | 100% | 63% |
| CC(=O)O/N=C1\C(=C2\C(=O)Nc3cc(Br)ccc32)Nc2ccccc21 | 108% (inactive) | 94% | 60% | 7% | 31% | 4% | 41% | 17% | 19% | 6% | 89% | 82% | 77% | 44% | 99% | 77% | 25% | 4% | 19% | 3% |
| CC#CC(=O)Nc1cc2c(Nc3ccc(F)c(Cl)c3)ncnc2cn1 | 97% (inactive) | 94% | 92% | 91% | 118% | 74% | 106% | 108% | 114% | 85% | 99% | 73% | 82% | 74% | 99% | 97% | 47% | 16% | 82% | 49% |
| CCOc1cc2ncnc(Nc3cccc(Br)c3)c2cc1OCC | 104% (inactive) | 115% | 48% | 5% | 36% | 4% | 55% | 46% | 56% | 7% | 98% | 52% | 66% | 31% | 18% | 2% | 72% | 28% | 17% | 3% |
| O=C1c2ccccc2-[n+]2ccc3c([nH]c4ccccc43)c21 | 98% (inactive) | 92% | 102% | 102% | 111% | 87% | 101% | 89% | 93% | 52% | 83% | 72% | 73% | 62% | 97% | 80% | 94% | 87% | 95% | 76% |
